# Screening data from PubChem BioAssay.
# HIF act = HIF pathway transcriptional activators, primary screen, cell-based, U2OS HRE-luciferase, luminescence; U2OS HRE-luciferase reporter; normalized: DMSO 0%, desferrioxamine 100%; activation, % at 7.5 µM (by protocol); 0.32% of 300,000 active;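 active means mean activation of at least 10% of the iron chelator positive control signal, with at least half of replicates also reaching 10%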
# Mot1-301 SUMO = yeast Mot1-301 growth rescue at high temperature, primary screen, SUMOylation pathway inhibitor project, S. cerevisiae, ATP luminescence, 38.5C | AID 2716, 2010 | 1% of 320,000 active | growth rescue, % at 18.8 µM | S. cerevisiae Mot1-301 growth rescue; percent above DMSO median, 100 means doubled;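 active means every valid replicate shows activation above 250% relative to neutral control wells; inactive means the rest, any valid replicate at or below 250%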;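 further: OY570 slx delta 5 strain wells were the positive control but not used for scaling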
# ALR H2O2 inh = inhibitors of human ALR sulfhydryl oxidase, primary screen, biochemical, H2O2 detection, HRP-luminol luminescence, single point; purified ALR, DTT oxidation; AID 485317, 2010; inhibition, % (no concentration beside the values); 3.8% of 290,000 active;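 active means mean replicate inhibition above about 79%, with every replicate also reaching it, limit read from the data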
# Target sequence (P55789 whole entry, looked up): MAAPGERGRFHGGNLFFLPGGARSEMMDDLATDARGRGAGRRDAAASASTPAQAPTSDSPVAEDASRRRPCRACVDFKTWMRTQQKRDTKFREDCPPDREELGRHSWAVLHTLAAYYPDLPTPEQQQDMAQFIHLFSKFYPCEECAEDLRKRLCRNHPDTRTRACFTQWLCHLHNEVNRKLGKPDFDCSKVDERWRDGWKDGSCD
# PfM18AAP inh = PfM18AAP inhibitors, malaria aminopeptidase, primary screen, biochemical, QFRET, recombinant enzyme; M18 aspartyl aminopeptidase (Plasmodium falciparum 3D7); H-Glu-NHMec fluorogenic cleavage; inhibition, % at 7.35 µM; 1.2% of 290,000 active; AID 1822, 2009;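 active means inhibition above the campaign mean inhibition over all tested compounds plus 3 SD, cut at about 28% in these data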;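 further: 0% = plate median of test compound wells and 100% = 2 mM ZnCl2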
# Numbers without * were called inactive; i = inactive; · = no result shown. Hits are enriched below; roughly 5.3% of the tested compounds scored in any of these assays.
SMILES,HIF act,Mot1-301 SUMO,ALR H2O2 inh,PfM18AAP inh
Oc1ccc(C(c2nnnn2CCc2ccccc2)N2CCN(c3nc4ccccc4s3)CC2)cc1 (configuration not stated),0,-15,-3,-3
CCN(CC)C(=O)CSc1nc2ccc(NC(=O)CSc3nccn3C)cc2s1,1,-1,99*,6
O=C(Nc1ccccc1)NC1CCN(Cc2ccccc2)CC1,0,-2,-15,5
Cc1ccc(N/N=C(\C#N)C(=N)N2CCCCC2)cc1,3,6,99*,2
O=C(COC(=O)C1CCC1)NCc1ccc(F)cc1,0,-4,-7,·
Cc1[nH]c(C)c(S(=O)(=O)NCc2ccc(N(C)C)cc2)c1C(=O)N1CCCC1,0,1,98*,4
Cc1ccc(NC(=S)NCCN(C2CCCCC2)C2CCCC2)cc1,0,71,3,-6
CC(C)(C)C(=O)CN1C2=NCCCN2c2ccccc21,0,4,·,0
NC(=O)c1ccccc1NC(=O)C(c1ccccc1)c1ccccc1,0,113,-1,·
Cc1cc(/C=N/n2c(COc3ccccc3)nc3ccccc3c2=O)c(O)c([N+](=O)[O-])c1,15*,26,-4,1
Fc1ccc(-c2nc3ccncc3[nH]2)cc1,4,4,2,-10
C=CCn1c(SCc2csc(-c3ccc(Cl)cc3)n2)nnc1-c1ccccc1OC,0,-15,81*,2
CC1CC(C)CN(C(=O)CN2C(=O)NC(c3ccccc3)(c3ccccc3)C2=O)C1 (configuration not stated),·,33,2,·
COCC(C)N=Cc1c(O)[nH]c2ccccc12 (configuration not stated),·,-4,99*,7
COC(=O)c1ccc(/C=C/C(=O)OCC(=O)Nc2cc(C)on2)cc1,·,-22,2,·
CCN(CC)c1ccc2c(C)c(-c3ccc(N)cc3)c(=O)oc2c1,1,96,87*,4
Cc1nn(-c2ccc(F)cc2)c(-n2cccc2)c1C(=O)N1CCN(C(=O)c2ccco2)CC1,0,6,-2,9
Cn1cc(CCNCc2cn[nH]c2-c2ccc(-c3ccccc3)cc2)cn1,2,7,-8,-6
CCCc1cc(=O)[nH]c(SCC(=O)Nc2nc(-c3ccccc3)cs2)n1,-1,-3,99*,-3
Cc1ccc(CNC(=O)c2cc3c(-c4ccc(Cl)cc4)nn(C)c3s2)o1,·,247,80*,-4
COc1ccccc1N/N=C(\C#N)C(=N)N1CCOCC1,1,-8,82*,3
CCOC(=O)N1CCN(c2ccccc2OC)CC1,0,17,-4,-1
O=C(c1cn(-c2ccccc2)nc1-c1ccc(Cl)cc1)N1CCOCC1,0,331*,2,-9
O=C(O)c1ccc(Cl)c(N2C(=O)Nc3ccccc3N2O)c1,0,5,38,-1
COc1ccc(C/C(C)=N/NC(=S)Nc2ccc(Cl)cc2)cc1,3,5,·,11
SMILES,HIF act,Mot1-301 SUMO,ALR H2O2 inh,PfM18AAP inh
COc1ccc(N2CCN(CC(O)COc3ccc(C)cc3C)CC2)cc1 (configuration not stated),-13,393,79*,0
Cc1ccc(CS(=O)Cc2ccc(C(=O)NC3CCC(C)CC3)o2)cc1 (configuration not stated),0,3,61,-1
N#Cc1ccc(OCC(=O)n2cc(C(=O)c3cc(Cl)cc(Cl)c3O)cn2)cc1,1,-12,25,9
COC(=O)c1[nH]c2ccc(F)cc2c1NS(=O)(=O)c1ccc(OC)cc1,0,348*,3,3
CCN(CC(=O)Nc1ccc2c(c1)OCCO2)CC(=O)Nc1ccc2c(c1)OCO2,54*,245,-8,3
CCCCC(=O)OCC(=O)Nc1ccc(SC(F)F)cc1,·,-1,98*,4
CN(Cc1ccccc1F)C(=O)c1ccccc1Sc1ccccc1C#N,1,-1,3,-4
COc1ccc(C(=S)N2CCOCC2)cc1OS(=O)(=O)c1ccccc1[N+](=O)[O-],0,9,-14,-2
Cc1ccc(Cl)c(OCCN2CCCC(C)C2)c1 (configuration not stated),0,538*,0,-8
COc1c(OC2OC(C(=O)O)C(O)C(O)C2O)cc(O)c2c(=O)cc(-c3ccccc3)oc12 (configuration not stated),2,26,30,17
Cc1ccc(OCCC(=O)N2CCN(c3ccc(O)cc3)CC2)cc1,1,74,100*,13
CCCN(C(=O)CSc1n[nH]c(-c2ccc(OC)cc2)n1)c1c(N)n(Cc2ccccc2)c(=O)[nH]c1=O,0,1,86*,·
CCOc1ccc(/C=N/NC(=O)NC23CC4CC(CC(C4)C2)C3)cc1O,0,21,99*,6
COc1ccc(S(=O)(=O)Nc2ccccc2N2CCOCC2)cc1[N+](=O)[O-],0,-14,6,2
